A selection: hits, their analogues and other compounds. The true share with any hit is near 5.7%.
AHR act = activators of human aryl hydrocarbon receptor; P35869; AHR-responsive luciferase reporter cells, luminescence; activation, % at 5 µM; 320,000 tested, 2.5% active; in the data active means activation above about 47%;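 further: 0% = vehicle wells and 100% = reference agonist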
DAX1 inh-1 = DAX1 (NR0B1) inhibition, primary screen | HEK293T StAR-luciferase reporter, SF-1/DAX-1 repression relief | inhibition, % at 6.8 µM | 370,000 tested, 1.1% active;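 active means inhibition above the mean over all tested compounds plus 3 SD, cut at about 3.6% in these data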;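 further: 0% = DAX-1 cells with DMSO and 100% = cells lacking DAX-1 with DMSO; higher inhibition means more luminescence from relief of DAX-1 repression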
DAX1 inh-2 = inhibits human nuclear receptor DAX1. P51843. HEK293 Gal4-DAX1 luciferase reporter, luminescence. inhibition, % at 6.75 µM. 340,000 tested, 0.99% active. AID 504766;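 active means inhibition above the mean over all tested compounds plus 3 SD, cut at about 4.2% in these data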;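 further: 0% = DAX1-transfected cells with DMSO and 100% = empty-vector control cells with DMSO; inhibition shows as a rise in luminescence from relieved DAX1 repression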
Target sequence (P51843 207-470 limits assumed): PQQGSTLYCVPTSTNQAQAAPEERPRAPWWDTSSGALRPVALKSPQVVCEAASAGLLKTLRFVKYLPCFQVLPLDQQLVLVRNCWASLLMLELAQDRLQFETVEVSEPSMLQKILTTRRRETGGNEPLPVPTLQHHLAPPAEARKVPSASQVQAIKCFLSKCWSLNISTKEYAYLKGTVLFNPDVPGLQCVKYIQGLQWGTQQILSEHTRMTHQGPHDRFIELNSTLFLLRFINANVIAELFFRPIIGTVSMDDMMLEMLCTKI
hcDAF12 agonist = activators of H. contortus DAF-12 nuclear receptor; HEK293 hcDAF-12 lit1-tk-luc reporter, luminescence; 0% DMSO, 100% Δ7-dafachronic acid; activation, % at 6.8 µM; 370,000 tested, 1.4% active;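 active means activation above the mean of all tested compounds plus 3 SD, cut at about 5.5% in these data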;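 further: 100% = response to 3 µM Δ7-dafachronic acid high control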
ssDAF-12 act = activators of S. stercoralis DAF-12 nuclear receptor | activation, % at 6.8 µM | 370,000 tested, 1% active | HEK293 ssDAF-12/GRIP1 lit1-tk-luc reporter, luminescence; % of 3 µM dafachronic acid response;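 active means activation above the mean over all tested compounds plus 3 SD, cut at about 0.9% in these data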;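 further: 0% = DMSO-only wells and 100% = 3 µM delta7-dafachronic acid wells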
hgDAF12 agonist = hgDAF-12 agonism, primary luciferase screen | HEK293 GAL4-hgDAF12 UAS-luciferase reporter, agonist luminescence; normalized to butyrate control | activation, % at 6.8 µM | 370,000 tested, 1.8% active | AID 687014;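 active means activation above a cutoff set at the mean of all screened compounds plus 3 SD, cut at about 10% in these data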;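 further: 0% = DMSO wells and 100% = sodium butyrate wells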
DAX1 inh confirm = NR0B1 (human) inhibition, confirmation; inhibition, % at 6.8 µM; AID 652134; 2,400 tested, 87% active; shares compounds with DAX1 inh-1; HEK293T StAR-promoter luciferase reporter, SF-1/DAX-1 repression;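 active means inhibition above the average of every tested compound plus 3 SD, cut at about 3.8% in these data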;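 further: 0% = DAX-1 cells with DMSO and 100% = no DAX-1 control cells with DMSO; active compounds raise luminescence by relieving repression of the StAR reporter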
SF1 AF2mut Luc = counter-screen for DAX1 inhibitors: nonselective inhibitors with SF-1 AF2 mutant | HEK293 StAR-luciferase, luminescence | inhibition, % at 6.8 µM | 2,400 tested, 78% active | shares compounds with DAX1 inh-1;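 active means inhibition above the mean of all tested compounds plus 3 SD, cut at about 3% in these data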;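 further: 0% = DAX-1 transfected cells with DMSO and 100% = cells without DAX-1 with DMSO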
LXRb hcDAF ctr = LXR-beta agonism as hcDAF-12 counter-screen; shares compounds with hcDAF12 agonist; HEK293 Gal4-LXR tk-luc reporter, luminescence, 24 h; normalized: DMSO 0%, positive control 100%; activation, % at 6.8 µM; 3,400 tested, under 10 active;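 active means mean percent activation of the reporter above a cutoff set as the average over tested compounds plus their standard deviation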
hcDAF12 ag = hcDAF-12 agonism, confirmation assay | shares compounds with hcDAF12 agonist | HEK293 hcDAF-12 lit1-tk-luc reporter, luminescence; % of Δ7-dafachronic acid response | activation, % at 6.8 µM | 3,400 tested, 61% active;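 active means mean activation across triplicate tests above the threshold derived from the earlier primary screen, cut at about 5.5% in these data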;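 further: 0% = DMSO only wells and 100% = 3 µM Δ7-dafachronic acid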
hgDAF12 ag = confirmation of H. glycines DAF-12 agonists. shares compounds with hgDAF12 agonist. AID 743050. HEK293 GAL4-hgDAF12 luciferase reporter, agonist mode; percent of butyrate response. activation, % at 6.8 µM. 3,300 tested, 80% active;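 active means mean activation over triplicate wells above the hit cutoff derived from the earlier primary screen, cut at about 11% in these data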;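 further: 0% = DMSO low control and 100% = 2 mM sodium butyrate high control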
LXR ag 2 = counter-screen for DAF-12 agonists: agonists of human LXR-beta; shares compounds with hgDAF12 agonist; HEK293 Gal4-LXR luciferase reporter, 24 h; activation, % at 6.8 µM; 3,300 tested, under 10 active;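 active means mean activation of the triplicate above a set limit carried over from the primary screen, none filed active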
Starred values were filed as active, the others as inactive.

For N#CC1(NC(=O)COC(=O)c2cccc(-n3cnnn3)c2)CCCCC1 the results were AHR act -0.1, DAX1 inh-1 1.0, DAX1 inh-2 -0.3, hcDAF12 agonist -1.1, ssDAF-12 act -1.5 and hgDAF12 agonist 2.2.
Cc1ccc(OCCSc2ncccn2)c(C)c1 was read as DAX1 inh-1 8.2*, DAX1 inh-2 5.1*, hcDAF12 agonist 4.1, ssDAF-12 act 0.3, hgDAF12 agonist 23.0*, DAX1 inh confirm 11.8*, SF1 AF2mut Luc 8.2*, hgDAF12 ag 16.4* and LXR ag 2 0.8.
Screening Cc1cccc(-n2ncc3c(NCc4cccnc4)ncnc32)c1 returned AHR act 32.5, DAX1 inh-1 4.7*, DAX1 inh-2 1.6, hcDAF12 agonist -0.9, ssDAF-12 act -1.0, hgDAF12 agonist 13.5*, DAX1 inh confirm 8.1*, SF1 AF2mut Luc 4.2*, hgDAF12 ag 11.7* and LXR ag 2 0.4.
For Cc1ccc(/C=N/Nc2ccc3ccccc3n2)o1 the results were AHR act 35.4, DAX1 inh-1 10.6*, DAX1 inh-2 -2.7, hcDAF12 agonist 8.8*, ssDAF-12 act 1.1*, hgDAF12 agonist 22.3*, DAX1 inh confirm 5.8*, SF1 AF2mut Luc 1.4, LXRb hcDAF ctr 1.8, hcDAF12 ag 10.3*, hgDAF12 ag 11.2* and LXR ag 2 0.9.
Screening COc1cccc2cc(-c3csc(NC(=O)CCC(=O)NCCCN4CCC(C)CC4)n3)c(=O)oc12 returned AHR act -0.6, DAX1 inh-1 4.5*, DAX1 inh-2 -2.6, hcDAF12 agonist 6.2*, ssDAF-12 act 1.6*, hgDAF12 agonist 15.5*, DAX1 inh confirm 16.4*, SF1 AF2mut Luc 3.8*, hgDAF12 ag 14.0* and LXR ag 2 0.8.
For Clc1ccc(CN2C3=NCCN3c3ccccc32)cc1 the results were AHR act 6.1, DAX1 inh-1 0.1, DAX1 inh-2 0.2, hcDAF12 agonist -1.8, ssDAF-12 act -0.7 and hgDAF12 agonist -3.4.
Cc1cc(NC(=O)c2ccc3nccnc3c2)ccc1Br was read as AHR act 63.9*, DAX1 inh-1 5.6*, DAX1 inh-2 1.6, hcDAF12 agonist 4.7, ssDAF-12 act 0.9, hgDAF12 agonist 16.0*, DAX1 inh confirm 7.6*, SF1 AF2mut Luc 4.7*, hgDAF12 ag 14.8* and LXR ag 2 0.8.
Screening Cc1cc(C)n(-c2nc3ccccc3s2)n1 returned AHR act 4.4, DAX1 inh-1 0.0, DAX1 inh-2 -0.5, hcDAF12 agonist -0.7, ssDAF-12 act -0.7 and hgDAF12 agonist 6.0.
`Cc1ccsc1C=Nc1ccc(O)cc1` gave AHR act 0.3 and DAX1 inh-2 1.1.
